# Data from PubChem BioAssay (Tox21).
# Inconclusive results are not listed. Where a call stands in place of a potency, no number is given. Unmarked numbers belong to inactive results. Calls of active or inactive are those of the source. The call rests on the fitted dose curve; in most records, active means well fitted cell-killing curve with a large enough effect in the repeat runs; inconclusive means weak or mixed curves, or effect the other way; inactive means flat fitted curve, though single readings scatter.
# How the values were obtained:
# [1] = cAMP Responsive Elements (CRE) small molecule antagonists, cell-based qHTS assay: qHTS cell viability counter screen (AID 2060913); further: nearly all actives have a fitted effect of over 40% in size
# Procedure, shortened: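 Cytotoxicity read in the same wells as the CRE-bla HEK293T antagonist assay: after 3 h compound with 0.25 uM NKH477 final and 2 h beta-lactamase substrate, CellTiter-Glo luminescence measured.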
# [2] = cAMP Responsive Elements (CRE) small molecule agonists, cell-based qHTS assay: qHTS cell viability counter screen (AID 2060914); further: nearly all actives have a fitted effect of over 50% in size
# Procedure, shortened: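 In the same wells as the reporter read, viability of CRE-bla HEK 293T cells was quantified by CellTiter-Glo luminescence after a 3 h compound exposure.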
# Potency means the concentration at half of the fitted maximal effect.
Compound,Potency [1],Potency [2],"viability change, negative = cytotoxic [1]","activity change, negative = cytotoxicity [2]"
CCC[C@@H]1C[C@@H](C(=O)N[C@@H]([C@H]2O[C@H](SC)[C@H](O)[C@@H](O)[C@H]2O)[C@@H](C)O)N(C)C1,inactive,inactive,,
CC1=CCC(=O)O1,inactive,inactive,,
NC[C@H]1O[C@H](O[C@H]2[C@H](O)[C@@H](O[C@H]3O[C@H](CO)[C@@H](O)[C@H](N)[C@H]3O)[C@H](N)C[C@@H]2N)[C@H](N)[C@@H](O)[C@@H]1O,,,-2.98% [at 18.9 µM],-6.94% [at 18.9 µM]
COc1cc(C)cc(O)c1,inactive,inactive,,
C=CC(C)(CCC=C(C)C)OC(=O)C(C)C (centres undefined),inactive,inactive,,
CC(C)C(=O)O,inactive,inactive,,
C/C=C/C=C/CO,inactive,inactive,,
NC(=O)c1ccc([N+](=O)[O-])cc1Cl,inactive,inactive,,
CCCCOCCOCCO,inactive,inactive,,
COCCOC[C@H](CC1(C(=O)NC2CCC(C(=O)O)CC2)CCCC1)C(=O)Oc1ccc2c(c1)CCC2 (some centres undefined),inactive,inactive,,
C=CCNCC=C,inactive,inactive,,
Cc1ccc(O)cc1,inactive,inactive,,
Oc1ccc2c(c1)OC[C@@H](N1CCC(O)(c3ccc(F)cc3)CC1)[C@H]2O,inactive,inactive,,
CNC(=S)NN,inactive,inactive,,
C=C(C)C(=O)OCCOC1CC2CC1C1C=CCC21 (centres undefined),inactive,inactive,,
O=C(O)Cn1c(=O)n(Cc2ccc(Br)cc2F)c(=O)c2ccc(Cl)cc21,inactive,inactive,,
COc1ccc(-c2cc(=O)c3c(O)cc(O[C@@H]4O[C@H](CO[C@@H]5O[C@@H](C)[C@H](O)[C@@H](O)[C@H]5O)[C@@H](O)[C@H](O)[C@H]4O)cc3o2)cc1O,inactive,inactive,,
CCOc1cc(NC(C)=O)ccc1C(=O)OC,inactive,inactive,,
CC(COCC(C)OC(=O)c1ccccc1)OC(=O)c1ccccc1 (centres undefined),inactive,inactive,,
CCCCCCC(O)CCCCCCCCCCC(=O)O (centres undefined),inactive,inactive,,
C#CC1(O)CC[C@H]2[C@@H]3CCC4=CCCC[C@@H]4[C@H]3CC[C@@]21C (some centres undefined),inactive,inactive,,
Cc1ccc2ncccc2c1,inactive,54.5 µM (active),,

Compound,Potency [1],Potency [2],"viability change, negative = cytotoxic [1]","activity change, negative = cytotoxicity [2]"
CC(O)CC(C)O (centres undefined),inactive,inactive,,
Cc1ncc[nH]1,inactive,inactive,,
CN1C(=O)OC(C)(C)C1=O,inactive,inactive,,
[Cl][Sc]([Cl])[Cl],inactive,inactive,,
Nc1c(Br)cc([N+](=O)[O-])cc1Br,inactive,inactive,,
C=C1CC[C@H](O)CC1=C/C=C1\CCC[C@]2(C)[C@@H]([C@H](C)/C=C/[C@H](C)C(C)C)CC[C@@H]12,inactive,inactive,,
OCCOCCOCCOCCOCCO,inactive,inactive,,
O=C(O)CCN(C1(C(=O)NO)CCCC1)S(=O)(=O)c1ccc(Oc2ccc(F)cc2)cc1,inactive,inactive,,
COc1cc(Cl)ccc1Cl,inactive,inactive,,
CNC(=O)c1cc(Oc2ccc(NC(=O)Nc3ccc(Cl)c(C(F)(F)F)c3)cc2)ccn1,inactive,inactive,,
COc1cccc(N)c1,inactive,inactive,,
CCCCC=O,inactive,inactive,,
CCC(=O)Nc1cccc(N)c1,inactive,inactive,,
CCc1ccc2c(c1)C(=O)c1ccccc1C2=O,inactive,inactive,,
c1ccc2cc3c(ccc4ccccc43)cc2c1,inactive,inactive,,
FC(F)(F)/C(=N\OCC1OCCO1)c1ccc(Cl)cc1,inactive,inactive,,
NC[C@H]1O[C@H](O[C@H]2[C@H](O)[C@@H](O[C@H]3O[C@H](CO)[C@@H](O)[C@H](N)[C@H]3O)[C@H](N)C[C@@H]2N)[C@H](O)[C@@H](O)[C@@H]1O,,,-0.639% [at 8.39 µM],14.7% [at 8.39 µM]
O=C(CS)OCCOC(=O)CS,inactive,inactive,,
CCOC(=O)c1c(C)n(C)c2ccc(O)cc12,inactive,inactive,,
CC(C)C[C@@H](N)C(=O)O,,,3.57% [at 18.9 µM],-6.51% [at 18.9 µM]
CCCNC(C)C(=O)Nc1ccccc1C (centres undefined),inactive,inactive,,
COC(=O)C1=C(C)NC(C)=C(C(=O)OCC(C)=O)C1c1ccccc1[N+](=O)[O-] (centres undefined),inactive,inactive,,

Compound,Potency [1],Potency [2],"viability change, negative = cytotoxic [1]","activity change, negative = cytotoxicity [2]"
CCN(Cc1cccc(S(=O)(=O)O)c1)c1ccccc1,inactive,inactive,,
C=C(C)C(=O)OCc1ccccc1,inactive,inactive,,
COC(C)(C)OC,inactive,inactive,,
CCOC(=O)[C@H](CCc1ccccc1)N[C@@H](C)C(=O)N1[C@H](C(=O)O)C[C@@H]2CCC[C@@H]21,inactive,inactive,,
CCOC(=O)C(=O)OCC,inactive,inactive,,
CCOC(=O)c1ccc(NC(=O)CN2CCCCC2)cc1,inactive,inactive,,
COCCOC(=O)c1ccccc1C(=O)OCCOC,inactive,inactive,,
Cc1ccc(C(C)(C)C)cc1,inactive,inactive,,
Cc1cnc(C(=O)NCCc2ccc(S(=O)(=O)NC(=O)NC3CCCCC3)cc2)cn1,inactive,inactive,,
CC(C=O)c1ccccc1 (centres undefined),inactive,inactive,,
CC(C)=CCC/C(C)=C\C#N,inactive,inactive,,
Clc1ccc2c(c1)C(N1CCNCC1)=Nc1ccccc1O2,inactive,inactive,,
CC(C)(O)C(=O)c1ccc(OCCO)cc1,inactive,inactive,,
Oc1ccc2c(c1)Cc1ccccc1-2,inactive,inactive,,
CC/C(C)=N/O,inactive,inactive,,
CCCCC/C=C/CC(=O)OC,inactive,inactive,,
c1cc(N(CC2CO2)CC2CO2)ccc1OCC1CO1 (centres undefined),inactive,inactive,,
CC/C=C\C/C=C\C/C=C\CCCCCCCC(=O)O,inactive,inactive,,
COC(C)CCO (centres undefined),inactive,inactive,,
CCCCCCCCSCCO,inactive,inactive,,
CCCCCCCCCCCCS(=O)(=O)Cl,,,11.7% [at 18.9 µM],8.81% [at 18.9 µM]
CNNCc1ccc(C(=O)NC(C)C)cc1,inactive,inactive,,

Compound,Potency [1],Potency [2],"viability change, negative = cytotoxic [1]","activity change, negative = cytotoxicity [2]"
C=CC(=O)O[C@H]1C[C@@H]2CC[C@@]1(C)C2(C)C,inactive,inactive,,
Cc1cccnc1,inactive,inactive,,
Nc1ccc(S(=O)(=O)NCc2ccccc2)cc1,inactive,inactive,,
CCC1CCC(CCC(=O)O)C1 (centres undefined),inactive,inactive,,
C[C@@H](O)[C@H]1C(=O)N2C(C(=O)O)=C([C@H]3CCCO3)S[C@H]12,inactive,inactive,,
CCCCCCCCCCCCCCCCCBr,,,1.85% [at 18.9 µM],1.37% [at 18.9 µM]
CCOC(=O)CC(=O)OCC,inactive,inactive,,
COc1ccc(-c2coc3cc(O)cc(O)c3c2=O)cc1,inactive,inactive,,
N#CSc1ccc(N)c([N+](=O)[O-])c1,inactive,inactive,,
O=C(O)c1nc(Cl)c(Cl)c(Cl)c1Cl,inactive,inactive,,
Cc1cccc(C(=O)O)c1[N+](=O)[O-],inactive,inactive,,
Nc1ccc(C(=O)Nc2ccccc2N)cc1,inactive,inactive,,
CC(C)C[C@@H]1[C@H](c2ccccc2)OC(=O)N1CCCN1CCCCCC1,inactive,inactive,,
CC(C)(O)C#CC(C)(C)O,inactive,inactive,,
C[Si](NC1CCCCC1)(NC1CCCCC1)NC1CCCCC1,inactive,inactive,,
O=CO,,,-5.83% [at 8.39 µM],-4.64% [at 8.39 µM]
O=C(NCCO[N+](=O)[O-])c1cccnc1,inactive,inactive,,
CN(C)CCCO[C@@H]1[C@H]2OC(C)(C)O[C@H]2O[C@@H]1C(O)CO (some centres undefined),inactive,inactive,,
CO[C@]1(NC(=O)CSC(F)F)C(=O)N2C(C(=O)O)=C(CSc3nnnn3CCO)CO[C@H]21,inactive,inactive,,
CN1CCC(=C2c3ccccc3C=Cc3ccccc32)CC1,inactive,inactive,,
CCCCCCCCCCOC(C)=O,inactive,inactive,,
Fc1ccc(Br)cc1,inactive,inactive,,

Compound,Potency [1],Potency [2],"viability change, negative = cytotoxic [1]","activity change, negative = cytotoxicity [2]"
O=C(O)COCCN1CCN(C(c2ccccc2)c2ccc(Cl)cc2)CC1 (centres undefined),inactive,inactive,,
O=C(OCCc1ccccc1)c1ccccc1,inactive,inactive,,
O=C1[C@@H]2[C@H]3CC[C@H](C3)[C@@H]2C(=O)N1CCCCN1CCN(c2ncccn2)CC1,inactive,inactive,,
N#Cc1ccc(CC(=O)c2cccc(C(F)(F)F)c2)cc1,inactive,inactive,,
Cc1cccc(C)c1NC(=O)C(C)N (centres undefined),inactive,inactive,,
C#C[C@]1(OC(C)=O)CC[C@H]2[C@@H]3CCC4=C/C(=N/O)CC[C@@H]4[C@H]3CC[C@@]21CC,inactive,inactive,,
O=C(O)c1cc(Br)c(O)c(Br)c1,inactive,inactive,,
CCOc1ccc(C(=O)OCCN(CC)CC)cc1,inactive,inactive,,
C=C(C)CNCC,inactive,inactive,,
O=C(c1ccc2c(c1)C(=O)OC2=O)c1ccc2c(c1)C(=O)OC2=O,inactive,inactive,,
CNCCc1ccccn1,inactive,inactive,,
Cc1cc(O)cc2c1O[C@](C)(CCC[C@H](C)CCC[C@H](C)CCCC(C)C)CC2,inactive,inactive,,
CCc1cccc2c3c([nH]c12)C(CC)(CC(=O)O)OCC3 (centres undefined),inactive,inactive,,
O=C(CCCCCCCCC#CI)Oc1ccccc1,inactive,inactive,,
CCCCOC(=O)C(C)Oc1ccc(Oc2ccc(C(F)(F)F)cn2)cc1 (centres undefined),inactive,inactive,,
CC1=C(O)C(=O)C(C)O1 (centres undefined),inactive,inactive,,
NC(=O)Cc1cccc(C(=O)c2ccccc2)c1N,inactive,inactive,,
Cc1cc(CCN2CCN(c3nsc4ccccc34)CC2)cc2c1NC(=O)CC2(C)C,68.6 µM (active),68.6 µM (active),,
CC(C)C(=O)OCc1cccc(OC(=O)[C@@H]2N3C(=O)[C@@H](NC(=O)Cc4ccccc4)[C@H]3SC2(C)C)c1,inactive,inactive,,
